Measured values from the supplement of paper PMC10981050.
Values joined by “and” are separate entries in the source; they are usually repeats but may differ in a detail not shown here. Equal values may be shown once. Where a name gives a salt, the structure may show the parent alone.

Tests used:
Assay in all cases: cell viability relative to vehicle control; higher = less cytotoxic
Details in all cases: 10 µM
[1] = system: K562
Summary of the method: (§1)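 Screening covered the Selleck bioactive, kinase and epigenetic probe libraries, less identity-inconsistent compounds, on CRISPR-edited mutant clones and isogenic wild-type clones of four leukaemia lines. Cells, at 2000 per well in 50 µL medium, received a single 10 µM acoustically dispensed dose. After 48 h the supernatant was removed and CellTiter-Glo luminescence was read. Viability was analysed in Genedata Screener as percent of the on-plate vehicle control.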

[2] = system: MARIMO
Summary of the method: as §1

[3] = system: MOLM14
Summary of the method: as §1

[4] = system: OCI-AML2
Summary of the method: as §1

| Compound | cell viability ([1]; SRSF2 genotype: SRSF2 P95H/wt) | cell viability ([1]; SRSF2 genotype: SRSF2 wt/wt) | cell viability ([2]; SRSF2 genotype: SRSF2 P95H/wt) | cell viability ([2]; SRSF2 genotype: SRSF2 wt/wt) | cell viability ([3]; SRSF2 genotype: SRSF2 P95H/wt) | cell viability ([3]; SRSF2 genotype: SRSF2 wt/wt) | cell viability ([4]; SRSF2 genotype: P95H/wt) | cell viability ([4]; SRSF2 genotype: wt/wt) |
| --- | --- | --- | --- | --- | --- | --- | --- | --- |
| CC1(C)O[C@H]2CC(=O)OC[C@]23[C@H]2CC[C@@]4(C)[C@H](c5ccoc5)OC(=O)[C@H]5O[C@]54[C@]2(C)C(=O)C[C@@H]13 [Limonin] | 98% and 110% | 109% | 97.3% | 109% | 102% | 109% | 111% | 102% |
| C[C@H](CCC(=O)O)[C@H]1CC[C@H]2[C@@H]3[C@H](O)C[C@@H]4C[C@H](O)CC[C@]4(C)[C@H]3CC[C@]12C [Chenodeoxycholic acid] | 97.4% and 101% | 99.7% | 104% | 108% | 100% | 101% | 98.4% | 106% |
| CCCc1nn(C)c2c(=O)[nH]c(-c3cc(S(=O)(=O)N4CCN(C)CC4)ccc3OCC)nc12 [Sildenafil Mesylate] | 103% and 96.9% | 103% | 99% | 108% | 107% | 103% | 110% | 105% |
| CCCCCCOc1cc(C)c(O)c(C)c1C [HTHQ(1-O-Hexyl-2,3,5-trimethylhydroquinone)] | 93.5% and 93.8% | 106% | 89.1% | 96% | 91.1% | 102% | 98.7% | 107% |
| C#Cc1cccc(Nc2ncnc3cc(OCCOC)c(OCCO)cc23)c1 [OSI-420 (Desmethyl Erlotinib)] | 43.5% and 54.3% | 44.4% | 53.9% | 49.5% | 32.1% | 29.9% | 30.6% | 37.5% |
| COc1cc2nc(N3CCN(C(=O)C4CCCO4)CC3)nc(N)c2cc1OC (stereo not drawn) [Terazosin HCl Dihydrate] | 101% and 95.7% | 97% | 101% | 105% | 99.1% | 96.2% | 94.8% | 103% |
| CC(C)N(CCCNC(=O)Nc1ccc(C(C)(C)C)cc1)C[C@H]1O[C@@H](n2ccc3c(N)ncnc32)[C@H](O)[C@@H]1O | 94.6% and 92.6% | 86.1% | 89.3% | 96.9% | 95.5% | 92% | 84.3% | 89.6% |
| COc1cc2c(cc1OC)[C@@H](Cc1ccc(O)c(Oc3cc4c(cc3OC)CCN(C)[C@@H]4Cc3ccc(O)cc3)c1)N(C)CC2 [Liensinine] | 86.6% and 83% | 78.5% | 63.3% | 74.6% | 69.1% | 83.3% | 63.2% | 59.9% |
| O=c1[nH]c(=S)[nH]c2nc(-c3ccccc3)c(-c3ccccc3)nc12 | 97.9% and 90.8% | 92% | 103% | 105% | 92.8% | 97.4% | 98.9% | 98.3% |
| Clc1ncnc2nc[nH]c12 [6-Chloropurine] | 88.9% and 82.6% | 82.7% | 92.3% | 87% | 88.9% | 90.3% | 83.3% | 87.9% |
| CC(CNC(=O)c1cccnc1)NC(=O)c1cccnc1 (stereo not drawn) [Nicaraven] | 100% and 95.4% | 107% | 106% | 108% | 101% | 104% | 101% | 98.4% |
| C[C@H]1CNC(=O)c2cnn3ccc(nc23)N[C@H](C)c2cc(F)ccc2O1 | 14.4% and 36.7% | 18% | 48.6% | 51.6% | 9.21% | 5.47% | 8.06% | 19.4% |
| O=C(NC(Cc1cc(=O)[nH]c2ccccc12)C(=O)O)c1ccc(Cl)cc1 (stereo not drawn) [Rebamipide] | 99.4% and 101% | 96.4% | 96.9% | 100% | 104% | 101% | 94.8% | 102% |
| COc1c2c(cc3oc(COC4OC(CO)C(O)C(O)C4O)cc(=O)c13)OC(C(C)(C)O)C2 (stereo not drawn) [Prim-o-glucosylcimifugin] | 83.8% and 84.2% | 88.3% | 84% | 94% | 88.3% | 88.2% | 91.8% | 98.1% |
| CCCCC[C@H](O)CC(=O)CCc1ccc(O)c(OC)c1 [6-Gingerol] | 87.8% and 85.7% | 82.9% | 86.8% | 98.7% | 90.6% | 95.5% | 90.9% | 81.8% |
| CO/N=C(\C(=O)N[C@@H]1C(=O)N2C(C(=O)OC(C)OC(C)=O)=C(COC(N)=O)CS[C@H]12)c1ccco1 (stereo partly drawn) [Cefuroxime axetil] | 103% and 102% | 96.2% | 99.6% | 104% | 101% | 107% | 111% | 105% |
| O=C(c1ccc(Nc2nccc(-c3cc4ccccc4s3)n2)cc1)N1CCC(N2CCCC2)CC1 | 1.53% and 1.22% | 1.15% | 0.47% | 0.54% | 0.29% | 0.3% | 0.25% | 0.35% |
| O=c1c2cc(O[C@@H]3O[C@H](CO)[C@@H](O)[C@H](O)[C@H]3O)c(O)cc2oc2cc(O)c([C@@H]3O[C@H](CO)[C@@H](O)[C@H](O)[C@H]3O)c(O)c12 [Neomangiferin] | 95.1% and 100% | 97% | 93.8% | 91.2% | 99.4% | 100% | 101% | 97.7% |
| COc1cc(-c2oc3cc(O)cc(O)c3c(=O)c2O)ccc1O [Isorhamnetin] | 87.2% and 88.3% | 86.6% | 83.4% | 92.4% | 71.8% | 79.4% | 81.1% | 89% |
| CC[C@@H](CO)NCCN[C@@H](CC)CO [Ethambutol HCl] | 99.5% and 99.3% | 98.7% | 99.4% | 112% | 100% | 102% | 104% | 107% |
| C=C(C(=O)O)C1CCC(C)C2CCC(C)=CC12 (stereo not drawn) [Artemisic acid] | 114% and 110% | 113% | 108% | 90.8% | 104% | 108% | 99.1% | 103% |

| Compound | cell viability ([1]; SRSF2 genotype: SRSF2 P95H/wt) | cell viability ([1]; SRSF2 genotype: SRSF2 wt/wt) | cell viability ([2]; SRSF2 genotype: SRSF2 P95H/wt) | cell viability ([2]; SRSF2 genotype: SRSF2 wt/wt) | cell viability ([3]; SRSF2 genotype: SRSF2 P95H/wt) | cell viability ([3]; SRSF2 genotype: SRSF2 wt/wt) | cell viability ([4]; SRSF2 genotype: P95H/wt) | cell viability ([4]; SRSF2 genotype: wt/wt) |
| --- | --- | --- | --- | --- | --- | --- | --- | --- |
| C=C1CCC2C(C)(CO)C(O)CCC2(C)C1CC=C1C=COC1=O (stereo not drawn) [Dehydroandrographolide] | 75.2% and 78.9% | 75.8% | 77.8% | 96.3% | 83.8% | 93.9% | 74.6% | 86.5% |
| O=C(O)c1ccc(O)c2ncccc12 | 99.2% and 102% | 97.3% | 107% | 108% | 98.9% | 102% | 108% | 102% |
| O=C(CCc1ccc(O)cc1)c1c(O)cc(O)cc1O[C@@H]1O[C@H](CO)[C@@H](O)[C@H](O)[C@H]1O [Phlorizin (Phloridzin)] | 104% and 94.2% | 92.3% | 93% | 102% | 92.2% | 94.8% | 90.1% | 91.7% |
| O=C(O)Cc1ccccc1Nc1c(Cl)cccc1Cl [Diclofenac Diethylamine] | 102% and 108% | 95.4% | 105% | 101% | 106% | 102% | 105% | 103% |
| O=C(CCc1ccc(O)cc1)c1c(O)cc(O)cc1O [Phloretin] | 96.9% and 94.4% | 98.1% | 93.5% | 90.2% | 91% | 95.7% | 87.5% | 87.9% |
| CC(/C=C/C=C(\C)C(=O)O[C@@H]1O[C@H](CO[C@@H]2O[C@H](CO)[C@@H](O)[C@H](O)[C@H]2O)[C@@H](O)[C@H](O)[C@H]1O)=C\C=C\C=C(C)\C=C\C=C(/C)C(=O)O[C@@H]1O[C@H](CO[C@@H]2O[C@H](CO)[C@@H](O)[C@H](O)[C@H]2O)[C@@H](O)[C@H](O)[C@H]1O [Crocin] | 101% and 100% | 99.8% | 95.6% | 100% | 95.2% | 102% | 107% | 102% |
| COc1ccc(COc2ccc(CC#N)cc2)cc1 | 103% | 97.9% | 96.4% | 108% | 114% | 110% | 96.3% | 82.9% |
| CC(C)[C@H](NC(=O)[C@H](CC(=O)O)NC(=O)[C@H](CCCCN)NC(=O)[C@@H](N)CCCN=C(N)N)C(=O)N[C@@H](Cc1ccc(O)cc1)C(=O)O [Thymopentin] | 92.2% and 89.2% | 87% | 86.4% | 94.6% | 95.8% | 91.6% | 77.9% | 89.5% |
| COc1ccc(C2CNC(=O)C2)cc1OC1CCCC1 (stereo not drawn) [S-(+)-Rolipram] | 94.7% and 105% | 102% | 102% | 110% | 99.8% | 108% | 96.7% | 103% |
| CC(C)(Cc1ccc2ccccc2c1)NC[C@@H](O)COc1cccc(Cl)c1C#N | 10.7% and 3.37% | 1.65% | 26.8% | 25.5% | 8.56% | 2.3% | 0.55% | 1.15% |
| Cc1cnc(NC(=O)C2=C(O)c3ccccc3S(=O)(=O)N2C)s1 [Meloxicam (Mobic)] | 98.6% and 90.8% | 90% | 86.4% | 103% | 90.8% | 92.7% | 86.6% | 99.4% |
| CCOc1ccc(Cc2cc([C@@H]3O[C@H](SC)[C@@H](O)[C@H](O)[C@H]3O)ccc2Cl)cc1 [Sotagliflozin (LX4211)] | 84.2% and 86% | 81.4% | 86.3% | 97.3% | 89.7% | 89.5% | 88.6% | 96.9% |
| O=C(O)/C=C/c1ccc(Cn2ccnc2)cc1 [Ozagrel] | 102% and 100% | 94.6% | 101% | 106% | 102% | 100% | 98.1% | 99.6% |
| Nc1ccc(S(=O)(=O)Nc2ccccn2)cc1 [Sulfapyridine (Dagenan)] | 94.3% and 101% | 97.1% | 97.7% | 107% | 103% | 100% | 106% | 97.6% |
| C=C1CC[C@@H]2[C@](C)(COC(=O)CCC(=O)O)[C@H](OC(=O)CCC(=O)O)CC[C@@]2(C)[C@@H]1/C=C/C1=CCOC1=O [Dehydroandrographolide Succinate Potasium Sa] | 105% and 103% | 105% | 105% | 101% | 99.1% | 105% | 109% | 104% |
| NCCc1c[nH]cn1 [Histamine] | 96.1% and 97.6% | 91.1% | 84% | 93% | 56% | 63.6% | 81.6% | 82.4% |
| C[C@H]1C[C@H]2[C@@H]3C[C@H](F)C4=CC(=O)C=C[C@]4(C)[C@@]3(F)[C@@H](O)C[C@]2(C)[C@@]1(O)C(=O)CO [Diflorasone] | 101% and 99.2% | 105% | 109% | 113% | 92.1% | 98.9% | 92.7% | 120% |
| CC(=O)CCc1ccccc1 [Benzylacetone] | 100% and 103% | 104% | 101% | 92.5% | 106% | 98.6% | 106% | 94.8% |
| C[C@@]1(c2cc(-c3cncnc3)c(F)cc2F)CCSC(N)=N1 | 100% and 99.9% | 100% | 104% | 105% | 92.2% | 102% | 100% | 99.2% |
| Nc1nc(=O)[nH]cc1F [Flucytosine (Ancobon)] | 102% and 98.9% | 102% | 103% | 105% | 95.9% | 102% | 105% | 109% |
